Screening data as filed in PubChem BioAssay.
The full list was thinned out, with hits kept by preference.
PTHR1 ag: qHTS for PTHR1 Agonists: Primary Screen; Parathyroid hormone/parathyroid hormone-related peptide receptor (Homo sapiens), Q03431; Potency, µM (highest dose often 115 µM), for the others: at the highest dose activation, usual class: activators; HEK293 GP2 PTHR1 cells, GloSensor cAMP luminescence, 1 h; 0.075% of 410,000 active; also: potency is read from the fitted curve at half-maximal effect; nearly all actives have a fitted effect of over 55% in size
Target sequence (Q03431 whole entry, looked up): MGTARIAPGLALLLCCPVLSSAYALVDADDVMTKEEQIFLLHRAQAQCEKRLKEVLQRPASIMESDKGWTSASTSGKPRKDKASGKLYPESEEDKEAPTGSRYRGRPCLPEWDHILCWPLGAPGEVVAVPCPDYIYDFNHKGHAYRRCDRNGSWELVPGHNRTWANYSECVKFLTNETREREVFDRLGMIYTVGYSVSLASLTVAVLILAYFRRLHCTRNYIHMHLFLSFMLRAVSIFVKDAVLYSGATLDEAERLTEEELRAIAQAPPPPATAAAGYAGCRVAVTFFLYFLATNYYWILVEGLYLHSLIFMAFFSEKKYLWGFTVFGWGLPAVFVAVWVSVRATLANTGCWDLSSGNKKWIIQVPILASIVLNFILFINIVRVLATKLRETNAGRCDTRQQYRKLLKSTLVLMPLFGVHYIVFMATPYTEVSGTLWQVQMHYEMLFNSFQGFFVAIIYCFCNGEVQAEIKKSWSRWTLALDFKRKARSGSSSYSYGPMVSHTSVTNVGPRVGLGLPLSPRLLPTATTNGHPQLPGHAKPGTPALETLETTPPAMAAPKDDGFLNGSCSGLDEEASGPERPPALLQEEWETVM
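HEK-293-derived GP2 cells expressing PTHR1 and a GloSensor cAMP reporter, 3,000/well, plated overnight, given luciferin plus IBMX (each 0.5 mM as added) for 1 h at 37 °C, then compound for 1 h at 37 °C. Luminescence was read after 15 min at room temperature.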
RXFP1 antagonist: qHTS Assay for Antagonists of the Relaxin Receptor RXFP1; HEK293-RXFP1, relaxin-stimulated cAMP HTRF, 30 min; hits give low values; 0.59% of 350,000 active; activity change, negative = inhibition, % at 57.5 µM; Relaxin receptor 1 (Homo sapiens), Q9HBX9;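 active = activity change of -60% or lower, but not beyond a set lower limit; inconclusive = change between -60% and -40%, or beyond the set limit; inactive = change above -40%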; also: % is scaled to controls: 0 for no effect and ±100 for the full control effect
RXFP1 agonist: qHTS Assay for Agonists of the Relaxin Receptor RXFP1; Relaxin receptor 1 (Homo sapiens), Q9HBX9; HEK293T-RXFP1 cAMP TR-FRET, 30 min; response scale: percent of porcine relaxin response, buffer zero; Potency, µM (doses to about 57.5 µM), for the others: at the top dose activation, usual class: activators; 0.3% of 370,000 active; also: potency is read from the fitted curve at half-maximal effect; % is scaled to controls: 0 for no effect and ±100 for the full control effect; nearly all actives have a fitted effect of over 60% in size
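cAMP rise read by TR-FRET after 30 min, 37C compound exposure (up to 58 uM) in RXFP1-transfected HEK293 cells with Ro 20174 present. EC50 from Hill-equation fits, with 29 nM porcine relaxin as 100% and buffer as basal.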
HEK293 tox: qHTS of GLP-1 Receptor Inverse Agonists: Cytotox Screen; HEK293 cAMP-luciferase reporter cells, luminescence, 24 h; Potency, µM (doses to about 38.3 µM), without a hit: at the top dose activity change, negative = inhibition, hits mostly inhibitors; 0.13% of 410,000 active; AID 624418, 2012;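 also: loss of luciferase light is scored as toxicity; potency is read from the fitted curve at half-maximal effect; % is scaled to controls: 0 for no effect and ±100 for the full control effect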
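To flag toxic compounds, the library was rerun on cells for 24 hr at 37 deg C and 5% CO2. Viability-linked luminescence was captured 12 min after adding luciferase detection reagent.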
TSHR antagonist: Antagonists of the Thyroid Stimulating Hormone Receptor: HTS campaign | activity change, negative = inhibition, % at 11.5 µM | AID 504810, 2011 | Thyrotropin receptor (Homo sapiens), P16473 | 0.2% of 330,000 active | TSHR-expressing cells, TSH-stimulated cAMP HTRF, 2 h; hits give low values;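 active = activity change below a set negative limit, meaning inhibition stronger than a set level, cut at about -70% in these data; inconclusive = activity change between two set negative limits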; also: % is scaled to controls: 0 for no effect and ±100 for the full control effect
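Read-out is FRET at 665 nm (cryptate excitation 337 nm) from a cryptate-tagged anti-cAMP antibody, competed by cell cAMP against cAMP-d2. Compounds are tested on freshly harvested TSHR cells challenged with 4nM TSH (EC80) for 2 hours at 37 deg C.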
NPSR antag: qHTS Assay for Antagonists of the Neuropeptide S Receptor: cAMP Signal Transduction. AID 1461, 2008. Potency, µM (doses to about 38.3 µM), for inactives: at the top dose activity change, negative = inhibition, hits mostly inhibitors. 1% of 220,000 active. Q6W5P4. CHO-NPSR cells, cAMP TR-FRET, antagonist mode; also: potency is read from the fitted curve at half-maximal effect; % is scaled to controls: 0 for no effect and ±100 for the full control effect; nearly all actives have a fitted effect of over 50% in size
* = called active by the depositor; i = inactive; ? = inconclusive; . = not tested or not shown; [ ] = remark or other dose. Unless noted, calls follow the shape of the dose curve; as a rule, active = well fitted curve in the direction sought with a large enough effect; inconclusive = small, poorly fitted or top-dose-only effect, or another doubt; inactive = no such curve, though single readings can be large; an effect the other way counts as inactive or inconclusive.

SMILES	PTHR1 ag	RXFP1 antagonist	RXFP1 agonist	HEK293 tox	TSHR antagonist	NPSR antag
O=C(OCn1ncc(Br)c(Br)c1=O)c1c(F)cccc1F	.	.	9%	.	-13	2.5µM*
N#C/C(=C/c1ccc(N2CCCCCC2)o1)c1cccc(F)c1	-16%[57.5 µM]	-19	-2%	?	-9	6.3µM*
O=C1Cc2cc(Cl)ccc2N1	.	15	.	.	.	.
CCS(=O)(=O)c1ncc(Cl)c(C(=O)Nc2ccccc2)n1	-97%	-88*	0%	?	.	.
COc1ccccc1C(=O)NC(=O)COC(=O)Cc1n[nH]c(=O)c2ccccc12	50µM*	4	0%	13%	.	.
Cn1c(=S)[nH]c2c(c1=O)C(C)(C)Cc1ccccc1-2	-5%	29	16µM*	?	12	6.3µM*
CC(C)(C)c1ccc2c(c1)OC(C(=O)N/N=C\c1ccc(-c3cccc(C(=O)O)c3)o1)CO2 (stereo not drawn)	i	-74*	4%	-1%	-22	-47%
CC(C)C[C@H](NC(=O)N1CCn2c1nc1ccccc12)C(=O)NC1CCCCC1	i	-67*	1%	-6%	-8	.
O=S1(=O)C=C(Sc2nc3cc(Cl)ccc3o2)c2ccccc21	-12%	-23	1%	?	-78*	?
O=C(N/N=C/c1ccccn1)c1cc(-c2ccccc2)nc2ccccc12	-58%	-8	3%	5µM*	6	-47%
COc1ccc(CN(CCC(c2ccccc2)c2ccc(OC(C)C)cc2)C(=O)CCl)cc1OC (stereo not drawn)	-17%	-23	1%	?	-13	10µM*
CC(C)(C(=O)N1CCC1(C)C(=O)NS(=O)(=O)c1ccc(C#N)cc1)c1ccccc1 (stereo not drawn)	i	.	.	0%	.	.
CCc1nn(CC(=O)NCCc2ccc(SC)cc2)c(=O)c2cc3sccc3n12	14%	-9	9%	1%	.	.
Cc1ccc(S(=O)(=O)Nc2ccccc2NS(=O)(=O)c2ccc(C)cc2)cc1	-31%	.	.	-15%	.	.
O=C1C(Cl)=C(N2CCCCC2)C(=O)C(Cl)=C1c1cnc(N2CCCCC2)s1	-25%	-18	0%	-5%	7	6.3µM*
Cc1cc(C)n(-c2nc(NCCN(C)C)c3c4c(sc3n2)COC(C)(C)C4)n1	i	-72*	-4%	?	-1	-13%
CC(C)(C)NC(=O)c1cccc(NC(=O)Cc2cccs2)c1	-3%	7	-1%	4%	3	8%
O=C(NCCOc1ccccc1F)C1CC(=O)N(Cc2ccccc2)C1 (stereo not drawn)	i	0	.	9%	-7	.
Cc1ccc(-n2cccn2)c(CN2CCCC(C(=O)c3sccc3C)C2)c1 (stereo not drawn)	i	?	0%	11µM*	-5	47%
Cc1c(NC(=O)c2cc([N+](=O)[O-])ccc2N2CCOCC2)cccc1-c1nc2ccccc2o1	-11%	.	2%	3%	.	.
Nc1nc(N=Nc2ccc(O)cc2)cc(=O)[nH]1	7%	1	.	10µM*	.	.
COc1ccc(NS(=O)(=O)c2cc(NC(=O)C3CC3)ccc2N2CCCCC2)cc1	-14%	2	2%	-21%	5	13µM*
c1ccc(SSc2ccccn2)nc1	-17%	-66*	.	9%	.	.
Cc1ccc(S(=O)(=O)Nc2cccc3ncccc23)s1	-11%[57.5 µM]	2	0%	0%	-9	2µM*
